# Measurements: PubChem BioAssay
# For some assays here: Entries with a potency or affinity are not part of this list. Calls of active or inactive are those of the source.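 How the source made its calls, unless noted: active means at least 20% inhibition of 6-phosphogluconate dehydrogenase activity; inactive means the rest.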
# Columns and labels:
# [1] = molecular target: 6-phosphogluconate dehydrogenase, decarboxylating (Homo sapiens) (UniProt P52209); experiment: inhibition of human phosphogluconate dehydrogenase – biochemical, recombinant enzyme, NADPH absorbance, primary screen (AID 1159550); conditions: recombinant 6PGD, NADPH absorbance 341 nm; at 10 µM; stronger effect = higher value
# [2] = molecular target: Mitogen-activated protein kinase 7 (Homo sapiens) (UniProt Q13164); experiment: Gal4-ERK5 driven luciferase induction – cell-based, HTS, primary screen (AID 1508626;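 active means luciferase signal above three times the same-plate solvent-only control wells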;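 further: luciferase driven by Gal4-ERK5 fusion binding five Gal4 sites before minimal TATA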); conditions: HeLa Gal4-ERK5 transactivation, 18 h, at 5 µM, stronger effect = higher value
# [3] = yeast 75Q aggregation reduction – 75Q-TubU reporter (AID 1593); conditions: Yeast 75Q polyglutamine aggregation reporter
# [4] = restoration of touch response, mutant HTT neurons – whole organism, C. elegans mechanosensory neurons, N-terminal huntingtin (AID 1599); conditions: C. elegans polyQ-huntingtin mechanosensory neurons, stronger effect = higher value
# [5] = blockers of cytochrome c efflux from mitochondria – biochemical, purified mitochondria (AID 1603); conditions: stronger effect = lower value;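 further: mouse liver mitochondria challenged with calcium chloride; signal normalized to the plate average as 100%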
# [6] = polyglutamine aggregate formation blockers (AID 1604); conditions: polyglutamine-induced protein aggregation inhibition assay; stronger effect = higher value; tested at 2.5 µM
# [7] = glutamate transport activators, MN-1 cells, MN-1 cell line (AID 1612); conditions: MN-1 motor neuron cells, stronger effect = higher value;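 further: tested at 1 µM final; 0% = mean of DMSO vehicle wells on each plate; positive means more glutamate uptake than control and negative means less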
# [8] = GFP-Q80 aggregate reduction, neuronal-like cells, cell-based, NGF-treated PC12, GFPQ80 (AID 1614); conditions: PC12 NGF-treated GFP-polyQ80 inclusion reduction;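 further: lower means fewer inclusions and 0 means no inclusions at all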
# [9] = 75Q-TubH aggregate inhibition, S. cerevisiae, yeast (AID 1616); conditions: S. cerevisiae 75Q-TubH polyglutamine aggregation suppression; stronger effect = higher value
# Mitogen-activated protein kinase 7 (Homo sapiens), sequence (Q13164 whole entry, looked up, the tested form may be a part): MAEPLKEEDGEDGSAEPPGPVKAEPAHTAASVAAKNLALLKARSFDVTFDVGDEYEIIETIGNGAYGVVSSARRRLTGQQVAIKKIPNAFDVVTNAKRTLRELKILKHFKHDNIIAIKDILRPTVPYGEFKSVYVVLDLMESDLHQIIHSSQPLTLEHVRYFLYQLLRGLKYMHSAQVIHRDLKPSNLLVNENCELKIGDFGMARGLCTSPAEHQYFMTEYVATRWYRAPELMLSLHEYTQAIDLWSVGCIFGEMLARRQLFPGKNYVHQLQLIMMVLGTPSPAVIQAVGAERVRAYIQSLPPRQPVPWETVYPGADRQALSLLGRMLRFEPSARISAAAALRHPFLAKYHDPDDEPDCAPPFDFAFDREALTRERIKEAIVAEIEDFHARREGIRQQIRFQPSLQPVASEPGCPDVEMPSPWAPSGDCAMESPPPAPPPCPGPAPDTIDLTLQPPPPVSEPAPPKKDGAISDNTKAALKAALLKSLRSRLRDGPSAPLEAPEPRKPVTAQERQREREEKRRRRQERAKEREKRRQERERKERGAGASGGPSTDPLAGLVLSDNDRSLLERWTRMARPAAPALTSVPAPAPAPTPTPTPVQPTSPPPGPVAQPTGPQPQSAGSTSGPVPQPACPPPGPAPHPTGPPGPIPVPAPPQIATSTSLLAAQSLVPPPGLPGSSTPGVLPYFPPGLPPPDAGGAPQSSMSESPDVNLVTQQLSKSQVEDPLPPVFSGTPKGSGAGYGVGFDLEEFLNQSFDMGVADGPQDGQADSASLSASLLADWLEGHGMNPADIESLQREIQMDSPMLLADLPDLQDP
# 6-phosphogluconate dehydrogenase, decarboxylating (Homo sapiens), sequence (P52209 whole entry, looked up, the tested form may be a part): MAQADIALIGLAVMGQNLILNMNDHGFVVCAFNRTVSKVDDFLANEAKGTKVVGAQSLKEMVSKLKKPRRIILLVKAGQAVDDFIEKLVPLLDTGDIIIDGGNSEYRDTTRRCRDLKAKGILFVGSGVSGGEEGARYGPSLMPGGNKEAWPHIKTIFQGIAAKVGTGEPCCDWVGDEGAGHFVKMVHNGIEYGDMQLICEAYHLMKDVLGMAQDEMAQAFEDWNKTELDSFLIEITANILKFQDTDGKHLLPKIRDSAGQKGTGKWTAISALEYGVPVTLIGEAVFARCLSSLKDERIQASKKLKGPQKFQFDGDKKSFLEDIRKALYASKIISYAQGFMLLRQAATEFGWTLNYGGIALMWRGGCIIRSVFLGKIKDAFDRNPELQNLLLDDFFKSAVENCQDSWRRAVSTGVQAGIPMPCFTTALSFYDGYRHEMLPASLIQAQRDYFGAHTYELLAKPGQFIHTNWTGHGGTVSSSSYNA
smiles,measurement,setting,value
C=C1C2CCC3(C)C(c4ccoc4)OC(=O)CC13OC1CC(OC(C)=O)C(C)(C)C(CC(=O)OC)C12C (stereo unspecified),inhibition,[1],5.49% (inactive)
same,luciferase signal,[2],56 AU (inactive)
CC(C)[C@@H](C)/C=C/[C@@H](C)[C@H]1CC[C@H]2C3=CC=C4C[C@@H](O)CC[C@]4(C)[C@H]3CC[C@]12C,inhibition,[1],-7.51% (inactive)
same,luciferase signal,[2],96 AU (inactive)
CC(C)CCC[C@@H](C)[C@H]1CC[C@H]2C3=CC[C@H]4C[C@@H](O)CC[C@]4(C)[C@H]3CC[C@]12C,inhibition,[1],4.86% (inactive)
same,luciferase signal,[2],56 AU (inactive)
CC(C)c1c(O)ccc2c1CCC1[C@@](C)(C=O)CCC[C@]21C (stereo partly specified),inhibition,[1],-10.2% (inactive)
same,luciferase signal,[2],16 AU (inactive)
COC(=O)C[C@H]1C(C)(C)[C@H](OC(C)=O)[C@@H]2CC3=C4CC(=O)O[C@@H](c5ccoc5)[C@]4(C)CC[C@@H]3C1(C)C2=O,inhibition,[1],7.02% (inactive)
same,luciferase signal,[2],24 AU (inactive)
CC1=C(/C=C/C(C)=C/C=C/C(C)=C/C=C/C=C(C)/C=C/C=C(C)/C=C/C2=C(C)C(=O)[C@@H](O)CC2(C)C)C(C)(C)C[C@H](O)C1=O,inhibition,[1],-11.7% (inactive)
same,luciferase signal,[2],48 AU (inactive)
O=c1cccc2cc(O)c(O)c(O)c2c1O,inhibition,[1],16.8% (inactive)
same,luciferase signal,[2],60 AU (inactive)
COC1=C[C@@H](C)[C@@H]2C[C@H]3OC(=O)C[C@H]4C(C)=C(OC)C(=O)[C@H]([C@@]2(C)C1=O)[C@@]34C,inhibition,[1],-9.87% (inactive)
same,luciferase signal,[2],40 AU (inactive)
CC1(C)[C@@H](O)CC[C@]2(C)[C@H]3C(=O)C=C4[C@H]5C[C@@](C)(C(=O)O)CC[C@]5(C)CC[C@@]4(C)[C@]3(C)CC[C@@H]12,inhibition,[1],-38.1% (inactive)
same,luciferase signal,[2],24 AU (inactive)
COc1ccc(-c2coc3cc(OC)cc(OC)c3c2=O)cc1,inhibition,[1],4.5% (inactive)
same,luciferase signal,[2],60 AU (inactive)
CC1=C[C@@H]2[C@@H](CC1)[C@](C)(O)CC[C@H]2C(C)C,inhibition,[1],9.65% (inactive)
same,luciferase signal,[2],48 AU (inactive)
C=C(C)CCCC(C)CCOC(C)=O (stereo unspecified),inhibition,[1],8.09% (inactive)
same,luciferase signal,[2],68 AU (inactive)
CCOC(=O)c1c(C)cc(OC)cc1O,inhibition,[1],13.5% (inactive)
same,luciferase signal,[2],84 AU (inactive)
CCC(C)C(=O)OC1[C@@H]2CC3=C4CC(=O)O[C@@H](c5ccoc5)[C@]4(C)CCC3[C@@](C)(C2=O)[C@@H](CC(=O)OC)C1(C)C (stereo partly specified),inhibition,[1],6.33% (inactive)
same,luciferase signal,[2],116 AU (inactive)
COc1ccc(CC(=O)c2ccc(O)cc2O)cc1,inhibition,[1],17.5% (inactive)
same,luciferase signal,[2],76 AU (inactive)
COc1cc2ccc(=O)oc2c(O)c1O,inhibition,[1],13.8% (inactive)
same,luciferase signal,[2],76 AU (inactive)
O=C(O)C1CC([C@@H]2CCCCN2)CN2CCCCC12 (stereo partly specified),inhibition,[1],18.1% (inactive)
same,luciferase signal,[2],220 AU (active)
CC(=O)OC1C[C@@]2(C)[C@H](c3ccoc3)OC(=O)[C@H]3O[C@]32[C@@]2(C)C1[C@]1(C)C(C[C@H]2OC(C)=O)C(C)(C)[C@H](OC(C)=O)C[C@@H]1OC(C)=O (stereo partly specified),inhibition,[1],-3.59% (inactive)
same,luciferase signal,[2],24 AU (inactive)
C[C@@H]1O[C@@H](O[C@H]2[C@H](O[C@H]3CC[C@@]4(C)[C@@H](CC[C@]5(C)[C@@H]4CC=C4[C@@H]6CC(C)(C)CC[C@]6(C(=O)O)CC[C@]45C)[C@]3(C)CO)OC[C@H](O)[C@@H]2O)[C@H](O)[C@H](O)[C@H]1O,inhibition,[1],10.9% (inactive)
same,luciferase signal,[2],40 AU (inactive)
N[C@@H](CSCSC[C@H](N)C(=O)O)C(=O)O,inhibition,[1],6.1% (inactive)
same,luciferase signal,[2],300 AU (inactive)
O=C(O)c1cc(O)c2c(c1)C(=O)c1cc(O)cc(O)c1C2=O,inhibition,[1],6.18% (inactive)
same,luciferase signal,[2],76 AU (inactive)
COC(=O)CC1C(C)(C)C(OC(C)=O)[C@@H]2[C@@H](OC(C)=O)[C@]34O[C@@]2(O)[C@]1(C)C3CC[C@]1(C)C4=CC(=O)O[C@H]1c1ccoc1 (stereo partly specified),inhibition,[1],-1.28% (inactive)
same,luciferase signal,[2],12 AU (inactive)
CC(=O)OCC1(O)CC23CCC4c5ccoc5CCC4(C)C2CCC1C3 (stereo unspecified),inhibition,[1],4.27% (inactive)
same,luciferase signal,[2],24 AU (inactive)
CCC(=O)O[C@H]1CC[C@H]2[C@@H]3CCc4cc(O)ccc4[C@H]3CC[C@]12C,inhibition,[1],-10.1% (inactive)
same,luciferase signal,[2],24 AU (inactive)
C[C@@H]([C@H]1OC(C)(C)[C@@H](O)[C@H]1O)[C@@H]1CC[C@]2(C)C3=CC[C@H]4C(C)(C)C(=O)CC[C@]4(C)[C@H]3CC[C@@]12C,inhibition,[1],4.2% (inactive)
same,luciferase signal,[2],44 AU (inactive)
COc1cc(OC)c2c(=O)c(OC)c(-c3ccc(OC)c(OC)c3)oc2c1,inhibition,[1],1.73% (inactive)
same,luciferase signal,[2],68 AU (inactive)
COC(=O)C[C@H]1C(C)(C)[C@@H](O)[C@@H]2CC3=C4C=C(OC)O[C@@H](c5ccoc5)[C@]4(C)CCC3[C@@]1(C)C2=O (stereo partly specified),inhibition,[1],1.56% (inactive)
same,luciferase signal,[2],28 AU (inactive)
O=C(/C=C(\O)c1ccccc1)c1ccccc1O,inhibition,[1],-0.592% (inactive)
same,luciferase signal,[2],16 AU (inactive)
CN1CCCC1c1cccnc1 (stereo unspecified),inhibition,[1],17.4% (inactive)
same,luciferase signal,[2],56 AU (inactive)
C=C1CCC2C(CC2(C)C)C(=C)CC/C1=N/O (stereo unspecified),inhibition,[1],16.7% (inactive)
same,luciferase signal,[2],88 AU (inactive)
COc1cc(OC)c2c(=O)c(-c3ccccc3)coc2c1,inhibition,[1],10.4% (inactive)
same,luciferase signal,[2],68 AU (inactive)
O=C1CC[C@]23/C=C\C(=O)NCCCCNCCCNC(=O)/C=C\c4ccc(c2c4)O[C@@H]3C1,inhibition,[1],-0.518% (inactive)
same,luciferase signal,[2],36 AU (inactive)
CC(=O)OC1CCC2(O)CC1(C)CCC1C2CC1(C)C (stereo unspecified),inhibition,[1],15.6% (inactive)
same,luciferase signal,[2],36 AU (inactive)
COc1cc2c3cc1Oc1c(OC)c(OC)cc4c1[C@@H](Cc1ccc(O)c(c1)Oc1ccc(cc1)C[C@@H]3N(C)CC2)N(C)CC4,inhibition,[1],14.7% (inactive)
same,luciferase signal,[2],64 AU (inactive)
COc1ccc(-c2cc(=O)c3cc(OC)ccc3o2)cc1,inhibition,[1],-2.36% (inactive)
same,luciferase signal,[2],40 AU (inactive)
CC(C)C1=CC2=CC[C@@H]3[C@](C)(CCC[C@@]3(C)C(=O)O)[C@H]2CC1,inhibition,[1],-6.38% (inactive)
same,luciferase signal,[2],44 AU (inactive)
CC(C)=CCc1c(O)cc2occ(-c3ccc4c(c3)OCO4)c(=O)c2c1O,inhibition,[1],-0.247% (inactive)
same,luciferase signal,[2],104 AU (inactive)
C/C1=C\CCC(=O)C2CC(C)(C)C2CC1 (stereo unspecified),inhibition,[1],-1.45% (inactive)
same,luciferase signal,[2],60 AU (inactive)
OC[C@@H](O)[C@@H](O)C(O)[C@H](O)[C@@H](O)CO (stereo partly specified),inhibition,[1],-5.44% (inactive)
same,luciferase signal,[2],56 AU (inactive)
CSCCC(NC=O)C(=O)NC(CC(C)C)C(=O)NC(Cc1ccccc1)C(=O)O (stereo unspecified),score,[3],1
same,rescue above control,[4],6.28
same,cytochrome c release ratio,[5],1.31
same,inhibition of aggregation,[6],53.9%
same,glutamate uptake change,[7],14.5%
same,inclusion score,[8],1
same,aggregation suppression score,[9],1.49
same,inhibition,[1],3.38% (inactive)
